Compound activity from PubChem.
Autofluor counter: compound fluorescence in toxin protease inhibitor counterscreen; fluorescence intensity (test concentration not listed); AID 624483; hit rate 3.1% among 360,000; compound autofluorescence counterscreen, microsphere flow cytometry; active compounds read high; in the data active = fluorescence intensity above about 16000; inconclusive = no clear call, values can overlap the other calls
SSB-PriA inh: K. pneumoniae PriA-SSBct interaction inhibition | inhibition, % at 33 µM | AID 1272365 | hit rate 0.6% among 430,000 | AlphaScreen SSBct-PriA binding, biotinylated peptide; in the data active = inhibition mostly above about 37%, no sharp cut-off; inactive = mostly below about 20%;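 note: plate controls were negative control peptide for no effect and reference peptide for full effect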
BoNT F protease: inhibitors of Botulinum neurotoxin F light chain protease. Multiplex microsphere protease cleavage assay, flow cytometry. hit rate 0.22% among 360,000. inhibition, % at 10 µM. AID 588497; in the data active = inhibition above about 35%, passing the limit was not always enough; inconclusive = no clear call, values can overlap the other calls; note: plate controls were buffer without enzyme for full effect and enzyme alone for no effect
BoNT-A LC inh2: inhibitors of Botulinum neurotoxin A light chain protease; inhibition, % at 10 µM; multiplex microsphere protease substrate cleavage, flow cytometry; hit rate 0.17% among 360,000; note: plate controls were buffer without enzyme for full effect and enzyme alone for no effect
Anthrax LF prot: inhibitors of Bacillus anthracis lethal factor protease | multiplex microsphere protease cleavage assay, LF | inhibition, % at 10 µM | P15917 | AID 588501 | hit rate 0.12% among 360,000; note: plate controls were buffer without enzyme for full effect and enzyme alone for no effect
Active calls of the source: *. Sampled rows, rich in hits. Any-hit rate of the full collection: about 3.1%. Cut-off read from the data, not from the text of the source, unless noted: active = inhibition above about 30%; inconclusive = no clear call, values can overlap the other calls; inactive = below that.

CN(C)S(=O)(=O)N(CC(=O)N(Cc1ccccc1)Cc1ccccc1)c1ccccc1 was read as Autofluor counter 22498*, SSB-PriA inh -27, BoNT F protease 0, BoNT-A LC inh2 0 and Anthrax LF prot 1.
Screening COc1ccc(S(=O)(=O)N2CCOCC2)cc1NC(=O)c1ccc(OC(F)F)cc1 returned SSB-PriA inh 2.
Screening Cc1ccc(CNC(=O)c2sc3nc4c(c(C(F)(F)F)c3c2N)CCC4)cc1 returned Autofluor counter 24632*, SSB-PriA inh -6, BoNT F protease -1, BoNT-A LC inh2 inconclusive and Anthrax LF prot 1.
COc1cc(C2Nc3ccc4ncccc4c3C3=C2C(=O)CCC3)cc(OC)c1OC (stereo unspecified) was read as Autofluor counter 3181, SSB-PriA inh -9, BoNT F protease -1, BoNT-A LC inh2 0 and Anthrax LF prot 2.
`CS(=O)(=O)N1CCC(C(=O)NCC2CCN(S(=O)(=O)c3cccnc3)CC2)CC1` gave SSB-PriA inh -5.
Screening N/C(=N\OC(=O)c1cccc2ccccc12)c1cccc([N+](=O)[O-])c1 returned Autofluor counter 16600*, BoNT F protease 0, BoNT-A LC inh2 -1 and Anthrax LF prot -1.
`COn1c(SCc2cccc(Cl)c2)nc2ccccc2c1=O` gave Autofluor counter 17254*, SSB-PriA inh -23, BoNT F protease -10, BoNT-A LC inh2 -2 and Anthrax LF prot -2.
`Cc1ccc2nsnc2c1S(=O)(=O)NCc1ccncc1` gave Autofluor counter 3684, SSB-PriA inh -20, BoNT F protease -2, BoNT-A LC inh2 0 and Anthrax LF prot -4.
For Cc1cccc(NC(=O)C2CCN(S(=O)(=O)c3cccs3)CC2)n1 the results were Autofluor counter 17032*, SSB-PriA inh -1, BoNT F protease -5, BoNT-A LC inh2 inconclusive and Anthrax LF prot 0.
`O=S(=O)(c1ccccc1)c1cnc(-c2cccnc2)nc1-c1ccccc1` gave Autofluor counter 22391*, SSB-PriA inh -1, BoNT F protease -1, BoNT-A LC inh2 0 and Anthrax LF prot -1.
`Cn1nc(CC(=O)NC2CCCCC2)c2ccccc2c1=O` gave Autofluor counter 23933*, SSB-PriA inh -8, BoNT F protease -3, BoNT-A LC inh2 -2 and Anthrax LF prot -2.
Screening CCCCOc1ccccc1NC(=O)CSc1nnnn1C(C)(C)C returned Autofluor counter 17476*, SSB-PriA inh -27, BoNT F protease -5, BoNT-A LC inh2 -4 and Anthrax LF prot -2.
Screening Cc1ccc(OC(=O)c2ccncc2)c(C)c1 returned Autofluor counter 3621, SSB-PriA inh -3, BoNT F protease 47*, BoNT-A LC inh2 0 and Anthrax LF prot -13.
Screening Cc1cc(C)c(C(=O)c2ccc(C(=O)N(C(C)C)C(C)C)cc2)c(C)c1 returned Autofluor counter 22394*, SSB-PriA inh -5, BoNT F protease -4, BoNT-A LC inh2 -6 and Anthrax LF prot 0.
`O=S(=O)(Cc1ccccc1)N1CCc2ccccc2C1` gave Autofluor counter 26161*, SSB-PriA inh -1, BoNT F protease -5, BoNT-A LC inh2 inconclusive and Anthrax LF prot -2.
CCOC(=O)C1CCN(c2c(NCc3ccc(C(=O)NCCOC)cc3)c(=O)c2=O)CC1 was read as Autofluor counter 4278, SSB-PriA inh -5, BoNT F protease 15, BoNT-A LC inh2 0 and Anthrax LF prot 3.
COC(=O)c1sc2ncccc2c1OCc1c(Cl)cccc1Cl was read as Autofluor counter 19174*, SSB-PriA inh -3, BoNT F protease 1, BoNT-A LC inh2 2 and Anthrax LF prot 2.
O=C1CSCC(=O)N1 was read as SSB-PriA inh -9.
`Cc1ccc(F)cc1NC(=O)Cn1cccc(-c2nc(-c3ccc(Cl)cc3)no2)c1=O` gave SSB-PriA inh -15.
For Cc1cc2c(c(=O)n1Cc1cccnc1)C(c1ccccc1)C(C#N)=C(N)O2 (stereo unspecified) the results were Autofluor counter 3096, SSB-PriA inh -9, BoNT F protease -10, BoNT-A LC inh2 1 and Anthrax LF prot -10.
Screening Cc1nnc(-c2cccc(Br)c2)c2cn(-c3cccc(Br)c3)nc12 returned Autofluor counter 34824*, SSB-PriA inh -9, BoNT F protease 12, BoNT-A LC inh2 8 and Anthrax LF prot 1.
COc1cccc(-c2cc(C(F)(F)F)nc(-n3cncn3)n2)c1 was read as Autofluor counter 25001*, SSB-PriA inh -16, BoNT F protease -2, BoNT-A LC inh2 inconclusive and Anthrax LF prot -2.
Screening O=C(Nc1cccc2nsnc12)C1CN(C(=O)c2ccc3c(c2)OCO3)C1 returned SSB-PriA inh -7.
For O=c1sc2ccccc2n1CCOc1ccccc1 the results were Autofluor counter 23573*, SSB-PriA inh -59, BoNT F protease -4, BoNT-A LC inh2 -2 and Anthrax LF prot -3.
`O=C(Nc1nc(-c2ccccn2)cs1)c1cc2ccccc2o1` gave Autofluor counter 3935, SSB-PriA inh 20, BoNT F protease 3, BoNT-A LC inh2 3 and Anthrax LF prot -1.
O=C(CN1CCCCCC1)NCc1ccccc1 was read as Autofluor counter 4374, SSB-PriA inh 1, BoNT F protease -2, BoNT-A LC inh2 -1 and Anthrax LF prot 5.
